Experimental data: PubChem BioAssay (Tox21)
Records with an inconclusive call do not appear. Activity calls are given as the source filed them. Unless noted, calls follow the shape of the dose curve; as a rule, active = well fitted curve in the direction sought with a large enough effect in the repeat runs; inconclusive = weak or mixed curves; inactive = no such curve, though single readings can be large; an effect the other way counts as inactive or inconclusive.

Legend:
[1] = qHTS assay to identify small molecule agonists of the peroxisome proliferator-activated receptor delta (PPARd) signaling pathway - cell viability counter screen (AID 743211); also: % is scaled to controls: 0 for no effect and ±100 for the full control effect; nearly all actives have a fitted effect of over 55% in size
Procedure, shortened: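 Tox21 library compounds, delivered in DMSO, were incubated 17 h with PPARd-bla HEK293H cells; cytotoxicity was taken from CellTiter-Glo luminescence read 30 min after reagent addition.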

[2] = qHTS assay to identify small molecule antagonists of the farnesoid-X-receptor (FXR) signaling pathway - cell viability counter screen (AID 743221; active = well fitted cell-killing curve with a large enough effect in the repeat runs, not every such curve was filed as active; also: % is scaled to controls: 0 for no effect and ±100 for the full control effect; nearly all actives have a fitted effect of over 50% in size)
Procedure, shortened: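 Cytotoxicity is taken from ATP luminescence (CellTiter-Glo, 30 min, room temperature) in FXR-bla HEK 293T cells previously incubated 16 h at 37 C with compound and chenodeoxycholic acid at 50 uM final.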

[3] = qHTS assay to identify small molecule agonists of the vitamin D receptor (VDR) signaling pathway - cell viability counter screen (AID 743224); also: series mostly up to about 63 µM; % is scaled to controls: 0 for no effect and ±100 for the full control effect; nearly all actives have a fitted effect of over 50% in size
Procedure, shortened: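 VDR-bla cells were preincubated 4 h at 37C/5% CO2, then exposed to compounds for 16 h. After the 2 h room-temperature bla FRET read, CellTiter-Glo was added to the same wells and luminescence read after 30 min.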

[4] = qHTS assay to identify small molecule antagonists of the vitamin D receptor (VDR) signaling pathway - cell viability counter screen (AID 743225); also: % is scaled to controls: 0 for no effect and ±100 for the full control effect; nearly all actives have a fitted effect of over 50% in size
Procedure, shortened: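 Same-well multiplex: following 16 h treatment of HEK 293T cells carrying a UAS-driven beta-lactamase reporter with compound and agonist (3 nM final), and a 2 h FRET substrate step, CellTiter-Glo was added and luminescence read after 30 min.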

[5] = qHTS assay to identify small molecule agonists of the NFkB signaling pathway (AID 1159509; active = well fitted curve in the direction sought with a large enough effect in the signal ratio in the repeat runs, not every such curve was filed as active; the % refers to the signal ratio; also: series mostly up to about 61 µM; % is scaled to controls: 0 for no effect and ±100 for the full control effect)
Procedure, shortened: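 ME-180 NFkB-bla, 2,000 cells/well, overnight plating; cpd pinned in DMSO, 5 h 37 C; B/G FRET substrate 1.5 h RT; ex 405, em 460/530 nm.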

[6] = qHTS assay to identify small molecule agonists of the NFkB signaling pathway - cell viability counter screen (AID 1159515; calls by dose curve; also: series mostly up to about 61 µM; % is scaled to controls: 0 for no effect and ±100 for the full control effect; nearly all actives have a fitted effect of over 55% in size)
Procedure, shortened: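 NFkB-bla ME-180 cells, 2,000/well, were plated overnight at 37 C, 5% CO2, then exposed to compounds in DMSO for 5 hr. After the bla FRET read, CellTiter-Glo was added to the same wells; luminescence was read after 30 min at room temperature.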

[7] = qHTS assay to identify small molecule agonists of the endoplasmic reticulum stress response signaling pathway (AID 1159516; active = well fitted activation curve with a large enough effect in the signal ratio in the repeat runs, not every such curve was filed as active; the % refers to the signal ratio; also: % is scaled to controls: 0 for no effect and ±100 for the full control effect)
Procedure, shortened: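 CellSensor ESRE-bla HeLa cells, carrying a beta-lactamase reporter driven by the ER stress response element, were plated overnight and exposed to compounds for 5 hr at 37 C. Reporter activity was read as FRET substrate fluorescence after 2 hr at room temperature.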

[8] = qHTS assay to identify small molecule agonists of the endoplasmic reticulum stress response signaling pathway - cell viability counter screen (AID 1159517; calls by dose curve; also: series mostly up to about 61 µM; % is scaled to controls: 0 for no effect and ±100 for the full control effect; nearly all actives have a fitted effect of over 50% in size)
Procedure, shortened: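 CellTiter-Glo was added to wells already read for beta-lactamase FRET, and luminescence was recorded 30 min later. Cells: ESRE-bla HeLa, 1,500 per well, compound exposure 5 hr at 37 C.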

[9] = qHTS assay to identify small molecule antagonists of the retinoid-related orphan receptor gamma (ROR-gamma) signaling pathway - cell viability counter screen (AID 1159520)
Procedure, shortened: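 Tet-on ROR gamma CHO cells (1,000/well) were plated 4 hr, given compounds in DMSO for 2 hr at 37 C, then induced with 1 uM final doxycycline for 16 hr. Viability was read as ATP by CellTiter-Glo luminescence after 30 min.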

[10] = target: Nuclear receptor ROR-gamma (Homo sapiens) (UniProt P51449); test: qHTS assay to identify small molecule antagonists of the retinoid-related orphan receptor gamma (ROR-gamma) signaling pathway (AID 1159521; also: nearly all actives have a fitted effect of over 50% in size; also: potency is read from the fitted curve at half-maximal effect)
Procedure, shortened: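 Inducible-expression reporter assay: doxycycline (1 uM final) switched on RORγ in CHO cells bearing a ROR response element-luciferase construct, with test compounds present from 2 h beforehand. Decreased luminescence after 16 h defined antagonist activity.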

[11] = qHTS assay to identify small molecule agonists of the AP-1 signaling pathway - cell viability counter screen (AID 1159525; calls by dose curve; also: nearly all actives have a fitted effect of over 55% in size)
Procedure, shortened: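 ME-180 AP-1-bla, 2500 cells/well, Opti-MEM + 0.5% dialyzed FBS; overnight 37 °C; cpd 15-pt titration, 5 h 37 °C; CellTiter-Glo 30 min RT; luminescence read; normalised to TOAB and DMSO controls.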

[12] = qHTS assay to identify small molecule agonists of the AP-1 signaling pathway (AID 1159526; calls by dose curve; also: % is scaled to controls: 0 for no effect and ±100 for the full control effect)
[13] = target: Peroxisome proliferator-activated receptor delta (Homo sapiens) (UniProt Q03181); test: qHTS assay to identify small molecule agonists of the peroxisome proliferator-activated receptor delta (PPARd) signaling pathway (AID 743212; calls by dose curve; also: % is scaled to controls: 0 for no effect and ±100 for the full control effect)
Procedure, shortened: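 A PPARd-bla HEK293H line with beta-lactamase under an Upstream Activator Sequence is treated with compounds at 37 C. Substrate loading for 2 h at room temperature precedes the fluorescence measurement.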

[14] = qHTS assay to identify small molecule antagonists of the peroxisome proliferator-activated receptor delta (PPARd) signaling pathway - cell viability counter screen (AID 743213)
Procedure, shortened: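 In this counter screen, HEK293H cells carrying a UAS-beta-lactamase reporter are co-treated with test compounds and 300 nM L165041 (final) for 17 h at 37 C; cell viability is quantified by CellTiter-Glo luminescence.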

[15] = target: Peroxisome proliferator-activated receptor delta (Homo sapiens) (UniProt Q03181); test: qHTS assay to identify small molecule antagonists of the peroxisome proliferator-activated receptor delta (PPARd) signaling pathway (AID 743215; active = well fitted inhibition curve with a large enough effect in the signal ratio in the repeat runs, not every such curve was filed as active; the % refers to the signal ratio)
Procedure, shortened: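 PPARd UAS-bla HEK293H cells were pre-incubated 5 h at 37 C, then given test compounds in DMSO plus agonist L165041 (300 nM final). After 17 h at 37 C, beta-lactamase FRET substrate was added; fluorescence read after 2 h at room temperature.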

[16] = qHTS assay to identify small molecule agonists of the farnesoid-X-receptor (FXR) signaling pathway - cell viability counter screen (AID 743218); also: % is scaled to controls: 0 for no effect and ±100 for the full control effect; nearly all actives have a fitted effect of over 45% in size
Procedure, shortened: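 FXR-UAS-bla HEK 293T cells, plated 5 h at 37 C, were exposed to compounds for 16 h at 37 C. CellTiter-Glo was then added to the same wells as the bla readout; luminescence read after 30 min at room temperature.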

[17] = target: Vitamin D3 receptor (Homo sapiens) (UniProt P11473); test: qHTS assay to identify small molecule agonists of the vitamin D receptor (VDR) signaling pathway (AID 743222; calls by dose curve; also: % is scaled to controls: 0 for no effect and ±100 for the full control effect)
Procedure, shortened: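 VDR-bla cells were plated 4 h at 37C/5% CO2, then exposed to compounds in DMSO for 16 h. After LiveBLAzer B/G FRET substrate addition and 2 h at room temperature, beta-lactamase reporter fluorescence was read.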

[18] = target: Vitamin D3 receptor (Homo sapiens) (UniProt P11473); test: qHTS assay to identify small molecule antagonists of the vitamin D receptor (VDR) signaling pathway (AID 743223; active = well fitted inhibition curve with a large enough effect in the signal ratio in the repeat runs, not every such curve was filed as active; the % refers to the signal ratio; also: % is scaled to controls: 0 for no effect and ±100 for the full control effect)
Procedure, shortened: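 Quantitative HTS in VDR-bla reporter cells stimulated with 1alpha,25-dihydroxyvitamin D3, 3 nM final. Compound exposure 16 h, 37C, 5% CO2. Read-out: beta-lactamase FRET substrate fluorescence, 2 h RT.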

[19] = target: Bile acid receptor (Homo sapiens) (UniProt Q96RI1); test: qHTS assay to identify small molecule antagonists of the farnesoid-X-receptor (FXR) signaling pathway (AID 743217; active = well fitted inhibition curve with a large enough effect in the signal ratio in the repeat runs, not every such curve was filed as active; the % refers to the signal ratio; also: % is scaled to controls: 0 for no effect and ±100 for the full control effect)
Procedure, shortened: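 FXR-UAS-bla HEK 293T cells pre-incubated 5 h at 37 °C, then exposed to compounds with chenodeoxycholic acid (50 uM final) for 16 h at 37 °C. Beta-lactamase reporter read by LiveBLAzer B/G FRET substrate fluorescence after 2 h at room temperature.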

[20] = target: Bile acid receptor (Homo sapiens) (UniProt Q96RI1); test: qHTS assay to identify small molecule agonists of the farnesoid-X-receptor (FXR) signaling pathway (AID 743220; active = well fitted activation curve with a large enough effect in the signal ratio in the repeat runs, not every such curve was filed as active; the % refers to the signal ratio; also: % is scaled to controls: 0 for no effect and ±100 for the full control effect)
Procedure, shortened: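 Beta-lactamase reporter under UAS control in GeneBLAzer FXR HEK 293T cells (5000/well) measured with LiveBLAzer FRET substrate after 2 h at room temperature. Compound exposure lasted 16 h at 37C.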

Sequence of Bile acid receptor (Homo sapiens) (Q96RI1 whole entry, looked up): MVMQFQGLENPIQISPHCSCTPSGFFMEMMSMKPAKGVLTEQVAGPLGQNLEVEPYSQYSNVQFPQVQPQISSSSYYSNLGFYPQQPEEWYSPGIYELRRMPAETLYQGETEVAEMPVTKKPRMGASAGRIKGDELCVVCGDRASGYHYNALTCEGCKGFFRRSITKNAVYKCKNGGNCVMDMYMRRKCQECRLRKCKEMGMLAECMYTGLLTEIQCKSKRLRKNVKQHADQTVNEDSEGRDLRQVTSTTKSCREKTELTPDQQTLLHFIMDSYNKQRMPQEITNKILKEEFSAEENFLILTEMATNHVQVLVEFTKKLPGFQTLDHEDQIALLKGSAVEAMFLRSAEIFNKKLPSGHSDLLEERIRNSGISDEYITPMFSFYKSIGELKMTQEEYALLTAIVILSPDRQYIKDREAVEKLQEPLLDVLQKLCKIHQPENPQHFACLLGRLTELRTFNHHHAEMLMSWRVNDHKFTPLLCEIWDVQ
Sequence of Vitamin D3 receptor (Homo sapiens) (P11473 whole entry, looked up): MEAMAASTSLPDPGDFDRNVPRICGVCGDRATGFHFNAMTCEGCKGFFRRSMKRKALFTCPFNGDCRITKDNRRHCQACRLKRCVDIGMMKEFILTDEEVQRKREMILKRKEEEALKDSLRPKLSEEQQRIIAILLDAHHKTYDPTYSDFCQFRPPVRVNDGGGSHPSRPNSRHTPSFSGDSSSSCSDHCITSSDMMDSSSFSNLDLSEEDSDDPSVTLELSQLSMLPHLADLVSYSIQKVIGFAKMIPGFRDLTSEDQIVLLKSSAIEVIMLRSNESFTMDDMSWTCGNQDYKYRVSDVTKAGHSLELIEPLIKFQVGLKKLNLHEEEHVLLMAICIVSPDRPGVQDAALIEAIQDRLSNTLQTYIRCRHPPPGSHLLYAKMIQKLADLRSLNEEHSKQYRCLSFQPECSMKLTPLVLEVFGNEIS
Sequence of Peroxisome proliferator-activated receptor delta (Homo sapiens) (Q03181 whole entry, looked up): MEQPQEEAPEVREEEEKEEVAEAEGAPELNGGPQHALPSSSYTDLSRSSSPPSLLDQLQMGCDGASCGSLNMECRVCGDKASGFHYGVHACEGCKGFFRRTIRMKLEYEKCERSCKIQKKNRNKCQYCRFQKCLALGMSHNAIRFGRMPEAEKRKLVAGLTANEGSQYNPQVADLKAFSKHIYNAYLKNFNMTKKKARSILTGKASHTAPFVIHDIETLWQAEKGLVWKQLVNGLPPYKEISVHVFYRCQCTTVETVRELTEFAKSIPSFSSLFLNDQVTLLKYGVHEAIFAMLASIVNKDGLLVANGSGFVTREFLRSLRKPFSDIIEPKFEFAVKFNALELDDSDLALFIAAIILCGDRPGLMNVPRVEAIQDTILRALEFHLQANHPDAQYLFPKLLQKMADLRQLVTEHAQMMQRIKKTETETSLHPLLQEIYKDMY

COC(=O)[C@H]1[C@H]2C[C@@H]3c4[nH]c5cc(OC)ccc5c4CCN3C[C@H]2C[C@@H](OC(=O)COc2ccc(OC)cc2)[C@@H]1OC
inactive: Potency [1] | Potency [2] | outcome [3] | outcome [4] | outcome [5] | outcome [6] | outcome [7] | outcome [8] | Potency [9] | Potency [10] | outcome [11] | Potency [12]

O=C1OC(=O)c2cc([N+](=O)[O-])ccc21
inactive: outcome [13] | Potency [14] | outcome [15] | outcome [16] | Potency [2] | outcome [17] | outcome [18] | outcome [4] | outcome [5] | outcome [6] | outcome [7] | outcome [8] | Potency [9] | Potency [10] | outcome [11] | Potency [12]

Nc1ccc2cc(S(=O)(=O)O)ccc2c1
inactive: outcome [13] | Potency [14] | outcome [15] | outcome [19] | outcome [16] | outcome [20] | Potency [2] | outcome [17] | outcome [18] | outcome [3] | outcome [5] | outcome [6] | outcome [7] | outcome [8] | Potency [9] | Potency [10] | outcome [11] | Potency [12]

CC(=O)N[C@@H](CCC(N)=O)C(=O)O
inactive: outcome [13] | Potency [14] | outcome [15] | outcome [19] | outcome [20] | Potency [2] | outcome [17] | outcome [18] | outcome [3] | outcome [5] | outcome [6] | outcome [7] | outcome [8] | Potency [9] | Potency [10] | outcome [11] | Potency [12]

FC(F)(F)C(F)(F)C(F)(F)C(F)(F)C(F)(F)C(F)(F)C(F)(F)C(F)(F)C(F)(F)C(F)(F)F
inactive: activity change, negative = cytotoxicity [1] 5.8% [at 5.95 µM] | viability change, negative = cytotoxic [14] -11.7% [at 6.26 µM] | viability change, negative = cytotoxic [16] 1.72% [at 5.95 µM] | activity change, negative = cytotoxicity [2] 9.95% [at 5.95 µM] | activation [17] 0.833% [at 6.01 µM] | activity change, negative = inhibition [18] -8.47% [at 6.95 µM] | activity change, negative = cytotoxicity [3] 9.06% [at 5.95 µM] | activation [5] -0.0985% [at 6.95 µM] | activity, negative = cytotoxic [6] 0.724% [at 6.95 µM] | activation [7] -9% [at 6.95 µM] | activity change, negative = cytotoxicity [8] -26.7% [at 6.95 µM] | activity, negative = cytotoxicity [9] 0.201% [at 8.39 µM] | activity change, negative = inhibition [10] 29.3% [at 8.39 µM] | viability change, negative = cytotoxic [11] -11.9% [at 6.97 µM] | activation [12] 7.26% [at 6.97 µM]

O=C(O)C(O)[C@H](O)[C@@H](O)[C@H](O)[C@H](O)CO (some centres not stated)
inactive: Potency [1] | outcome [19] | outcome [16] | outcome [20] | Potency [2] | outcome [17] | outcome [4] | outcome [5] | outcome [6] | outcome [7] | outcome [8] | Potency [9] | Potency [10] | outcome [11] | Potency [12]

COc1ccc(COC=O)cc1
inactive: outcome [13] | Potency [14] | outcome [19] | outcome [16] | outcome [20] | Potency [2] | outcome [3] | outcome [4] | outcome [5] | outcome [6] | outcome [7] | outcome [8] | Potency [9] | Potency [10] | outcome [11] | Potency [12]

CCCCc1ccc(N)cc1
inactive: Potency [1] | Potency [14] | outcome [17] | outcome [18] | outcome [3] | outcome [4] | outcome [5] | outcome [6] | outcome [7] | outcome [8] | Potency [9] | Potency [10] | outcome [11] | Potency [12]

Nc1cc(C(Cl)=C(Cl)Cl)c(S(N)(=O)=O)cc1S(N)(=O)=O
inactive: Potency [1] | Potency [14] | outcome [16] | Potency [2] | outcome [3] | outcome [4] | outcome [5] | outcome [6] | outcome [7] | outcome [8] | Potency [9] | Potency [10] | outcome [11] | Potency [12]

CCN1CCCC1CNC(=O)c1cc(S(N)(=O)=O)ccc1OC (configuration not stated)
inactive: Potency [1] | outcome [16] | Potency [2] | outcome [17] | outcome [18] | outcome [4] | outcome [5] | outcome [6] | outcome [7] | outcome [8] | Potency [9] | outcome [11] | Potency [12]
active: Potency [10] 54.5 µM

O=C(O)Cc1cc(I)c(Oc2cc(I)c(O)c(I)c2)c(I)c1
inactive: Potency [1] | Potency [14] | outcome [3] | outcome [4] | outcome [5] | outcome [6] | outcome [7] | outcome [8] | Potency [9] | Potency [10] | outcome [11] | Potency [12]

C1=C\CC/C=C\CC/C=C\CC/1
inactive: outcome [13] | Potency [14] | outcome [19] | outcome [16] | outcome [20] | Potency [2] | outcome [17] | outcome [3] | outcome [5] | outcome [6] | outcome [7] | outcome [8] | Potency [9] | Potency [10] | outcome [11] | Potency [12]

CC1CCN(CCCC(=O)c2ccc(F)cc2)CC1
inactive: Potency [1] | Potency [14] | outcome [19] | outcome [20] | Potency [2] | outcome [5] | outcome [6] | outcome [7] | outcome [8] | Potency [9] | Potency [10] | outcome [11] | Potency [12]

NCCNC(=O)c1ccc(Cl)cn1
inactive: Potency [1] | Potency [14] | outcome [16] | Potency [2] | outcome [17] | outcome [18] | outcome [4] | outcome [5] | outcome [6] | outcome [7] | outcome [8] | Potency [9] | Potency [10] | outcome [11] | Potency [12]
